Consider 35 molecules from PubChem BioAssay (NCI).

The panel holds about 83,000 compounds, 20% with a hit somewhere; the sample as a whole holds those more often.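 Testing used 96-well plates and a 48-hour single-concentration exposure. Example: -40 means 40% of the starting cells died.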 Unmarked numbers belong to inactive results. The source made the active and inactive calls. How the source made its calls: active means growth percent below 10; inactive means the rest.

The experiment concerns HL-60(TB) leukemia. The experiment in a line: NCI-60 one-dose screen, 48 h (100 = growth as untreated, 0 = no growth, -100 = all killed). To be noted: 10 µM unless noted.
In the case of `CC(=O)Oc1ccc(C(OC(C)=O)OC(C)=O)cc1`, the growth was 90.3%.

Consider `Cn1cc(-c2csc(-c3c[nH]c4ccc(F)cc34)n2)c2cnccc21`, for which the growth was -59.4% (active).

Regarding `O=C1OCC2=C1C(c1ccc3c(c1)OCO3)CC(=O)N2c1cccc(Cl)c1` (stereo not given), the growth was 95.6%.

Take `COc1cc(Cc2cc(-c3ccc(Cl)cc3)n[nH]c2=O)ccc1O`: the growth is 93.5%.

As for `CC1CN=C(c2cccc(-c3ccc(-c4ccccc4)o3)c2)N1` (stereo not given), the growth was -46.1% (active).

`C#CC[C@@H]1C[C@]2(C)[C@H]3CC=C4[C@H]5[C@@H](C)[C@H](C)CC[C@]5(C(=O)NCCCCCCCCN)CC[C@@]4(C)[C@]3(C)CC[C@H]2C(C)(C)[C@H]1OC(C)=O`: the growth was -15.1% (active).

In the case of `CCCCC[C@H]1C/C=C2/C(=O)C(Cl)=C[C@@H]2C/C=C\CCCC(=O)O[C@@H](CCCCC)C/C=C2/C(=O)C(Cl)=C[C@@H]2C/C=C\CCCC(=O)O1`, the growth was -19.1% (active).

On to `CCOC(=O)c1nc(Nc2ccc(NC(=O)Nc3ccc(F)cc3)cc2)c2ccccc2n1`, for which the growth was 110%.

As to `COc1cc(C(=O)Nc2cc(OC)c3ccn(C)c3c2)cc2c1C[C@]1(C)CC[C@@H](O)C(C)(C)[C@H]1O2`, the growth was 1.14% (active).

As to `COc1ccc(CCN2CCCN3C2=Nc2ccccc2S3(=O)=O)cc1`, the growth was 3.21% (active).

As to `CCCC(=O)OCC1OC(n2cnc3c(=S)nc(N)[nH]c32)C(OC(=O)CCC)C1OC(=O)CCC` (stereo not given), the growth is 13.2%.

For the molecule `O=c1ccc(-c2nc(N3CCOCC3)c3ccccc3n2)c[nH]1`, the growth was 95.8%.

For the molecule `CC(=O)OC(C)C(=O)NCC(C)O` (stereo not given), the growth was 86.9%.

As for `C=C(C)[C@@H]1CC[C@]2(C(=O)O)CC[C@]3(C)[C@H](CC[C@@H]4[C@@]5(C)C[C@@H](CC#Cc6ccc(Cl)cc6)C(=O)C(C)(C)[C@@H]5CC[C@]43C)[C@@H]12`, the growth is 22.2%.

As to `Cc1oc(-c2ccc(Cl)cc2)nc1C1=NN(C(=O)c2ccncc2)C(c2ccccc2)C1` (stereo not given), the growth is 97.7%.

Turning to `COC(=O)C1=C(C(=O)Nc2cccnc2)C2OC1(C(Cc1ccccc1)Oc1ccccc1)C1OC21` (stereo not given), the growth is -56.2% (active).

For `FC(F)(F)c1ccc(Cn2cc(CSc3nc4ccccc4s3)nn2)cc1`, the growth was 97.9%.

Regarding `CCNc1nc(-c2ccc(F)cc2)c(C#N)c(=O)n1C`, the growth is 85.8%.

In the case of `O=S(=O)(O)CCl`, the growth is 94.7%.

In the case of `COc1cc(NC(C)CCCN2C(=O)c3ccccc3C2=O)c2nccc(C)c2c1OC` (stereo not given), the growth is 9.5% (active).

As to `COC(=O)[C@@H](NC(=O)[C@@H](OC)[C@@H]1Cc2cc3cc(OC4CC(OC5CC(O)C(O)C(C)O5)C(O)C(C)O4)c(C)c(O)c3c(O)c2C(=O)[C@H]1OC1CC(OC2CC(OC3CC(C)(O)C(O)C(C)O3)C(O)C(C)O2)C(O)C(C)O1)C(C)C` (stereo not given in full), the growth is 52.4%.

Take `O=C(NCCCN1CCCCC1)c1ccc(-c2nc3ccc4[nH]ncc4c3c3c2CCCC3)cc1`: the growth is 93.4%.

As for `CC(=O)n1nc(C(=O)OC(C)(C)c2ccccc2)c2ccccc21`, the growth is 97.5%.

As for `COc1cccc(C2C(C#N)=C(N)Oc3cc(OC)ccc32)c1` (stereo not given), the growth is -32.2% (active).

With `O=C1C(=O)c2ccccc2C(O)=C1CCCc1ccc(C2CCCCC2)cc1`, the growth was 30.6%.

In the case of `Fc1ccc(/C=N/n2c(-c3cc(Cl)cc(Cl)c3Cl)nn(CNc3ccc(Cl)nn3)c2=S)cc1`, the growth is 90.1%.

`CCCOC(=O)Nc1nc2ccc(SCC)cc2s1`: the growth is 76.4%.

For the molecule `Cn1ncc2ccc(-c3nc(-c4ccccc4)[nH]c3-c3n[nH]c(=O)n3C3CC3)cc21`, the growth was 84.7%.

Turning to `O=S(=O)(NCCCNc1nccc(-c2c(-c3ccccc3)nc3sccn23)n1)c1ccc(F)cc1`, the growth is 22.5%.

Take `O=[N+]([O-])c1cnc(N2CCN(CC3CC3)CC2)nc1N1CCN(CC2CC2)CC1`: the growth was 99.2%.

For `CCN(CC)CCOC(=O)c1ccc(N=Nc2ccc(O)c(OC)c2)cc1`, the growth was 97.5%.

Take `O=C(CCN1CCCC1)Nc1ccc2c(Nc3ccc(F)cc3)c3ccccc3nc2c1`: the growth is -54.9% (active).

Consider `O=C(Nc1ccccc1)c1cc(-n2cnc([N+](=O)[O-])c2)cc(-n2cnc([N+](=O)[O-])c2)n1`, for which the growth is 96.4%.

Take `FC(F)(F)c1ccc(-c2cnc(Br)nc2NC2CCCCCC2)cc1`: the growth is 8.9% (active).

Take `C#CCn1cnc2cnc(Nc3cccc(NC(=O)C=C)c3)nc21`: the growth is 8.32% [6.25 µM] (active).
